# HCV inh: qHTS Assay for Inhibitors of Hepatitis C Virus (HCV). Huh7.5.1 HCVcc-Cre infection, luciferase reporter, 44 h. Potency, µM (doses to about 41.8 µM), inactives show at the top dose activity change, negative = inhibition, hits mostly inhibitors. 340,000 compounds, 3.4% hits. AID 651820, 2012; active = well fitted inhibition curve with a large enough effect; inconclusive = small, poorly fitted or top-dose-only effect, or another doubt; inactive = no such curve, though single readings can be large or run the other way
#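 Infectious HCV cell culture screen: compound-treated cells (1,000/well, pre-plated 4 h) are infected with HCVcc-Cre at roughly 0.5 moi and grown 44 h. Infection is quantified by luciferase signal after 15 min substrate incubation at room temperature.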
# MARV entry inh: qHTS for inhibitors of binding or entry into cells for Marburg Virus; 300,000 compounds, 1.8% hits; Marburg virus pseudotyped entry inhibition, cell reporter; Potency, µM (highest dose often 37.8 µM), for inactives: top-dose activity change, negative = inhibition, hits mostly inhibitors; calls by dose curve; tested in HEK293 cells
# Vaccinia mCherry: qHTS for Stage-Specific Inhibitors of Vaccinia Orthopoxvirus: mCherry Reporter Primary qHTS | Vaccinia virus mCherry reporter infection, fluorescence | Potency, µM (top dose mostly 36.5 µM), without a hit: at the highest dose activity change, negative = inhibition, usual class: inhibitors | 310,000 compounds, 0.63% hits | AID 720579, 2013; calls by dose curve; tested in A549 cells; also: nearly all actives have a fitted effect of over 35% in size
# Lassa entry inh: qHTS for Inhibitors of binding or entry into cells for Lassa Virus; AID 540256, 2011; 300,000 compounds, 1.2% hits; Potency, µM (series often up to 37.9 µM), for the others: top-dose activity change, negative = inhibition, most hits filed as inhibitors; Lassa virus pseudotype entry inhibition, cell reporter; calls by dose curve; tested in HEK293 cells; also: nearly all actives have a fitted effect of over 50% in size
# VACV Venus inh: qHTS for Stage-Specific Inhibitors of Vaccinia Orthopoxvirus: Venus Reporter Primary qHTS; 330,000 compounds, 0.46% hits; Vaccinia virus Venus reporter expression, fluorescence; Potency, µM (titrated, usually from 36.5 µM), for inactives: at the highest dose activity change, negative = inhibition, most hits filed as inhibitors; calls by dose curve; tested in A549 cells; also: nearly all actives have a fitted effect of over 30% in size
# * marks the source's active call; other numbers are inactive results; i = inactive; ? = inconclusive; nt = no result shown; [ ] = dose if it differs, or a comment. In the library only some 4.6% were active in any assay of this set; here they are far more common. % is scaled to controls: 0 for no effect and ±100 for the full control effect; potency is read from the fitted curve at half-maximal effect.
SMILES,HCV inh,MARV entry inh,Vaccinia mCherry,Lassa entry inh,VACV Venus inh
O=C(c1cnc(N2CCN(c3ncccn3)CC2)c2ccccc12)N1CCN(c2ccccn2)CC1,?,?,?,11.2µM*,-27.1%
COc1cc2sc(-c3ccccc3OC)c(-c3ccc(OCCN4CCCCC4)cc3)c2cc1OC,11.2µM*,nt,-22.2%,nt,?
CCOC(=O)c1[nH]c(C)c(C(=O)Nc2ccccc2C)c1C,?,-2.6%,nt,nt,nt
O=C(Nc1nccs1)c1sc2ccccc2c1Cl,?,7.08µM*,-17.5%[1.46 µM],12.6µM*,-25.1%
Cc1ccc2oc(-c3ccc(C)c(NC(=O)c4ccc(N5CCC(C)CC5)c([N+](=O)[O-])c4)c3)nc2c1,nt,3.1%[46.1 µM],-4.7%,25.2%[46.1 µM],-15.2%
CN1CCN(/N=C/c2ccc(N(c3ccccc3)c3ccccc3)cc2)CC1,?,1.26µM*,-22.2%,0.631µM*,-23.4%
O=C(C1=C[C@H](c2ccc3c(c2)OCO3)C[C@H](OCCCCO)O1)N1CCN(Cc2ccc3c(c2)OCO3)CC1,-26.2%,nt,?,nt,-19.3%
CCOC(=O)c1cnc(Cc2ccccc2)[nH]c1=O,-2.1%,nt,nt,nt,nt
O=C(Nc1ccc2nc(C3CC3)n(Cc3ccc(F)cc3)c(=O)c2c1)c1ccco1,22.4µM*,-28.7%,?,?,?
COc1cccc(CNC(=O)CSc2nc(=O)[nH]c3c2CCC3)c1,nt,nt,0.2%[7.34 µM],8.6%[46.1 µM],-1.3%[7.34 µM]
CCCc1cc(=O)oc2c(C)c(OCC(=O)NC3CCN(Cc4ccccc4)CC3)ccc12,6.31µM*,nt,nt,nt,nt
COc1ccccc1NC(=O)CSC1=NCCN1,?,?,i,-14.0%,-11.0%
CCN1CCN(C(=O)c2cc(COc3c(C)cccc3C)on2)CC1,12.9%,15.9%[46.1 µM],i,17.8%[46.1 µM],-11.8%
O=C(NNC(=O)c1ccccc1OCc1ccccc1)c1ccccc1O,?,-22.6%[46.1 µM],7.08µM*,-2.0%[46.1 µM],?
Clc1ccc2c(c1)C(c1ccccc1Cl)=NCc1nncn1-2,?,-11.2%,-6.8%,6.4%,-7.6%
CSc1nnc(-c2cc3c(s2)-c2ccccc2CC3)o1,2.51µM*,0.0%,nt,-22.5%,-13.4%
COc1ccc(CCNC(=O)c2ccc(CS(=O)(=O)c3ccc(C)cc3)o2)cc1OC,14.1µM*,?,i,?,-8.5%
Cc1ccc2oc(-c3cc(NC(=O)c4ccc5c(c4)OCCO5)cc(C)c3O)nc2c1,nt,-3.8%[46.1 µM],-6.5%,1.7%[46.1 µM],-0.9%
O=C(NC1CCN(Cc2ccccc2)CC1)c1cc(S(=O)(=O)Nc2ccc(F)cc2)ccc1Cl,?,?,-28.0%,?,-24.0%
CC(C)c1ccc(NC(=O)C2CCC(CNC(=O)[C@@H]3Cc4ccccc4CN3)CC2)cc1 (stereo partly specified),14.1µM*,?,i,5.3%[46.1 µM],-24.0%
O=C(CN1CCN(C(c2ccccc2)c2ccccc2)CC1)N1N=CCC1c1ccccc1 (stereo unspecified),?,8.91µM*,-0.7%,?,-6.4%
COC(=O)c1ccccc1NC(=O)CSc1nc(-c2ccccc2)cc(C(F)(F)F)n1,nt,-3.6%[46.1 µM],-5.8%,0.5%[46.1 µM],8.1%
CC1(C)CC[C@]2(C(=O)O)CC[C@@]3(C)C(=CCC4[C@@]5(C)CCC(O)C(C)(C)C5CC[C@@]43C)C2C1 (stereo partly specified),nt,nt,-4.9%,nt,-6.8%
Cc1cc(C)n(-c2nc(N(c3ccccc3)c3ccccc3)nc(-n3nc(C)cc3C)n2)n1,10µM*,?,nt,?,nt
CCN(C[C@H]1N[C@@](Cc2ccccc2)(C(=O)OC)[C@H]2C(=O)N(Cc3ccccc3)C(=O)[C@@H]12)C(=O)Nc1ccc(C(F)(F)F)cc1,12.6µM*,nt,?,nt,?
SMILES,HCV inh,MARV entry inh,Vaccinia mCherry,Lassa entry inh,VACV Venus inh
Cc1ccc(NC(=O)c2ccco2)c(NC(=O)c2cccs2)c1,11.2µM*,5.5%,i,2.3%,-18.1%
O=C1CCCN1CCCN=c1c([N+](=O)[O-])nn(-c2ccc(Cl)cc2)n1O,11.2µM*,?,?,?,?
CCCCN(C)C(=O)c1ccc2c(=O)n3nc(Nc4cc(C)ccc4C)sc3nc2c1,nt,nt,?,0.6%[46.1 µM],-19.7%
O=C(COC(=O)c1ccccc1C(=O)c1ccccc1)Nc1ccc(SC(F)F)cc1,-27.4%,?,-9.2%,16.4µM*,-28.6%
OC(COc1ccccc1)CN1CCCCC1 (stereo unspecified),26.3%,5.9%,-28.4%,-9.0%,0.3%
COc1ccc(C(=O)NCc2nnnn2-c2ccc(C)c(C)c2)cc1,nt,nt,-17.4%[7.34 µM],-14.4%[46.1 µM],-9.1%[7.34 µM]
COc1ccc2c(c1)O[C@H](c1ccc3c(c1)OCO3)[C@@H](OC(=O)Nc1ccc(C)c(Br)c1)C2=O,nt,12.6%[14.2 µM],nt,?,nt

# Screens (PubChem BioAssay)
